Laboratory results reported in PubChem BioAssay AID1159580 (chemical genetic matrix, 2015).
Several values for one entry are separate records, joined by “and”; a condition that tells them apart may be missing. Identical values can stand only once. The whole screen tested about 5,500 compounds, of which about 2,000 (36%) were called active. Not shown: some 18% with an inconclusive outcome. Rule as the data show it: active = normalized growth mostly below about 0.91 (no sharp cut-off); inconclusive = no clear call, values can overlap the other calls; inactive = mostly above about 0.92. The list shows a part of the results.

Assay: chemical genetic growth profiling, strain panel (AID 1159580);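 also: tested at 20 µM; growth read once vehicle control cultures reached saturation at 30 °C; 1 = growth at the plate median or of vehicle wells; lower values mean less growth of the strain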
Details: S. cerevisiae deletion strains, growth OD

Measured: normalized growth

C[C@@H]1O[C@@H](O[C@H]2[C@@H](Oc3cc(O)c4c(c3)O[C@H](c3ccc(O)cc3)CC4=O)O[C@H](CO)[C@@H](O)[C@@H]2O)[C@H](O)[C@H](O)[C@H]1O
inactive: locus YAL013W, strain DEP1, active compounds read low 1 | locus YAL021C, strain ccr4, active compounds read low 0.969 | locus YAL026C, strain drs2, active compounds read low 0.977 | locus YAL030W, strain snc1, active compounds read low 0.956 | locus YBL061C, strain skt5, active compounds read low 0.96 | locus YBR009C, strain hhf1, active compounds read low 0.971 | locus YBR021W, strain FUR4, active compounds read low 1.02 | locus YBR023C, strain chs3, active compounds read low 0.978 | locus YBR171W, strain sec66, active compounds read low 0.977 | locus YBR229C, strain ROT2, active compounds read low 0.956 | locus YBR231C, strain swc5, active compounds read low 0.97 | locus YBR279W, strain paf1, active compounds read low 0.975 | locus YCL011C, strain gbp2, active compounds read low 0.957 | locus YCL016C, strain dcc1, active compounds read low 0.972 | locus YCL029C, strain bik1, active compounds read low 0.991 | locus YCL061C, strain MRC1, active compounds read low 0.985 | locus YCL069W, strain vba3, active compounds read low 0.97 | locus YCR088W, strain abp1, active compounds read low 0.979 | locus YDL005C, strain med2, active compounds read low 0.967 | locus YDL035C, strain GPR1, active compounds read low 0.996 | locus YDL040C, strain nat1, active compounds read low 0.981 | locus YDL074C, strain BRE1, active compounds read low 0.975 | locus YDL101C, strain DUN1, active compounds read low 0.977 | locus YDL134C, strain PPH21, active compounds read low 0.956 | locus YDL185W, strain tfp1, active compounds read low 0.992 | locus YDL192W, strain arf1, active compounds read low 0.995 | locus YDR001C, strain nth1, active compounds read low 0.954 | locus YDR069C, strain doa4, active compounds read low 0.97 | locus YDR101C, strain arx1, active compounds read low 0.997 | locus YDR137W, strain rgp1, active compounds read low 0.983 | locus YDR150W, strain NUM1, active compounds read low 0.977 | locus YDR159W, strain sac3, active compounds read low 0.978 | locus YDR162C, strain NBP2, active compounds read low 0.992 | locus YDR195W, strain ref2 0.956 | locus YDR297W, strain sur2, active compounds read low 0.984 | locus YDR318W, strain mcm21, active compounds read low 0.994 | locus YDR334W, strain swr1, active compounds read low 0.942 | locus YDR335W, strain msn5, active compounds read low 0.969 | locus YDR388W, active compounds read low 1 | locus YDR392W, strain spt3, active compounds read low 0.934 | locus YDR502C, strain sam2, active compounds read low 1 | locus YEL003W, strain gim4, active compounds read low 0.967 | locus YEL037C, strain rad23, active compounds read low 0.966 | locus YEL061C, strain CIN8 (second series), active compounds read low 0.964 | locus YEL061C, strain CIN8, active compounds read low 1 | locus YER015W, strain faa2, active compounds read low 0.959 | locus YER016W, strain bim1, active compounds read low 0.971 | locus YER110C, active compounds read low 0.986 | locus YER111C, strain swi4, active compounds read low 0.983 | locus YER155C, strain BEM2 (second series), active compounds read low 0.972 | locus YER155C, strain BEM2, active compounds read low 1.01 | locus YER167W, strain BCK2, active compounds read low 1 | locus YFR010W, strain ubp6, active compounds read low 0.954 | locus YGL078C, strain dbp3, active compounds read low 0.991 | locus YGL086W, strain mad1, active compounds read low 0.998 | locus YGL167C, strain pmr1, active compounds read low 0.977 | locus YGL173C, strain kem1, active compounds read low 0.946 | locus YGL227W, strain vid30, active compounds read low 0.975 | locus YGL240W, strain doc1, active compounds read low 0.991 | locus YGL248W, strain PDE1, active compounds read low 0.979 | locus YGL253W, strain hxk2, active compounds read low 0.977 | locus YGR078C, strain PAC10, active compounds read low 0.987 | locus YGR135W, strain pre9, active compounds read low 1 | locus YGR229C, strain SMI1, active compounds read low 0.987 | locus YGR252W, strain gcn5, active compounds read low 0.991 | locus YHR013C, strain ard1, active compounds read low 0.943 | locus YHR027C, strain rpn1, active compounds read low 0.959 | locus YHR030C, strain SLT2, active compounds read low 0.99 and 1 | locus YHR079C, strain IRE1 (second series), active compounds read low 0.999 | locus YHR079C, strain IRE1, active compounds read low 0.989 | locus YHR094C, strain hxt1, active compounds read low 0.996 | locus YHR129C, strain ARP1, active compounds read low 0.993 | locus YHR142W, strain chs7, active compounds read low 0.921 | locus YHR200W, strain rpn10, active compounds read low 1 | locus YIL066C, strain RNR3, active compounds read low 0.976 | locus YIL073C, strain SPO22, active compounds read low 0.946 | locus YIL125W, strain kgd1, active compounds read low 0.999 | locus YIR030C, strain dcg1, active compounds read low 0.986 | locus YJL092W, strain hpr5, active compounds read low 0.967 | locus YJL095W, strain BCK1 (second series), active compounds read low 0.968 | locus YJL095W, strain BCK1, active compounds read low 0.998 and 1 | locus YJL115W, strain asf1, active compounds read low 0.938 | locus YJL129C, strain trk1, active compounds read low 0.939 | locus YJL134W, strain LCB3, active compounds read low 0.985 | locus YJL154C, strain vps35, active compounds read low 0.961 | locus YJL164C, strain tpk1, active compounds read low 0.98 | locus YJL166W, strain qcr8, active compounds read low 0.977 | locus YJL168C, strain set2, active compounds read low 1 | locus YJL187C, strain SWE1 (second series), active compounds read low 0.968 | locus YJL187C, strain SWE1, active compounds read low 0.974 | locus YJR043C, strain POL32, active compounds read low 0.995 | locus YJR066W, strain TOR1, active compounds read low 0.926
